# In the supplement of paper PMC8728848:
# This is one part of a sample in which the strongest signals are shown more often than they occur.
# B1: Thrombomodulin Lectin (Mus musculus) (protein)
# chain: LSALAKLQPTGSQCVEHECFALFQGPATFLDASQACQRLQGHLMTVRSSVAADVISLLLSQSSMDLGPWIGLQLPQGCDDPVHLGPLRGFQWVTGDNHTSYSRWARPNDQTAPLCGPLCVTVSTATEAAPGEPAWEEKPCETETQGFLCEFYFTASCRVDPIPVREDTKEEEGAGEPPVSPTPGSPTGPPSARPVLDEPRVPITQNPCPPLKECPPCAAPDLEGGPSVFIFPPKIKDVLMISLSPMVTCVVVDVSEDDPDVQISWFVNNVEVHTAQTQTHREDYNSTLRVVSALPIQHQDWMSGKAFACAVNNRALPSPIEKTISKPRGPVRAPQVYVLPPPAEEMTKKEFSLTCMITGFLPAEIAVDWTSNGRTEQNYKNTATVLDSDGSYFMYSKLRVQKSTWERGSLFACSVVHEGLHNHLTTKTISRSLGK
# How the values were obtained:
# Assay in all cases: glycan array binding signal (z-score within array); higher = stronger binding
# Settings in all cases: glycan notation: IUPAC condensed, linker removed
# [1] = biological target: Fuc(a1-2)Gal(b1-4)GlcNAc(b1-2)Man(a1-3)[Fuc(a1-2)Gal(b1-4)GlcNAc(b1-2)Man(a1-6)]Man(b1-4)GlcNAc(b1-4)GlcNAc
# In short: (§1)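 Glycan array data came from 3228 arrays in the Consortium for Functional Glycomics database, and only arrays with an available protein sequence were kept. Glycan names were put into IUPAC-condensed notation, and columns mapping to the same glycan were averaged. The binding signal is a within-array Z-score, averaged across arrays of one protein sequence run at different concentrations or buffers and across linkers. A negative Z-score can be read as non-binding.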
# [2] = biological target: Fuc(a1-2)Gal(b1-4)GlcNAc(b1-6)GalNAc
# In short: as §1
# [3] = biological target: Fuc(a1-2)Gal6S(b1-4)Glc
# In short: as §1
# [4] = biological target: Fuc(a1-2)Gal6S(b1-4)Glc6S
# In short: as §1
# [5] = biological target: Fuc(a1-2)[Gal(a1-3)]Gal(b1-4)GlcNAc(b1-2)Man(a1-3)[Fuc(a1-2)[Gal(a1-3)]Gal(b1-4)GlcNAc(b1-2)Man(a1-6)]Man(b1-4)GlcNAc(b1-4)GlcNAc
# In short: as §1
# [6] = biological target: Fuc(a1-2)[Gal(a1-3)]Gal(b1-4)GlcNAc(b1-3)[Fuc(a1-2)[Gal(a1-3)]Gal(b1-4)GlcNAc(b1-6)]GalNAc
# In short: as §1
# [7] = biological target: Fuc(a1-2)[Gal(a1-3)]Gal(b1-4)GlcNAc(b1-6)GalNAc
# In short: as §1
# [8] = biological target: Fuc(a1-2)[Gal(a1-4)]Gal(b1-4)GlcNAc
# In short: as §1
# [9] = biological target: Fuc(a1-2)[GalNAc(a1-3)]Gal
# In short: as §1
# [10] = biological target: Fuc(a1-2)[GalNAc(a1-3)]Gal(b1-4)Glc
# In short: as §1
# [11] = biological target: Fuc(a1-3)[Gal3S(b1-4)]GlcNAc
# In short: as §1
# [12] = biological target: Fuc(a1-3)[GalNAc(b1-4)]GlcNAc
# In short: as §1
# [13] = biological target: Gal(a1-3)Gal(b1-4)Glc
# In short: as §1
# [14] = biological target: Gal(a1-3)GalNAc
# In short: as §1
# [15] = biological target: Gal(a1-4)Gal(b1-4)GlcNAc(b1-3)Gal(b1-4)Glc
# In short: as §1
# [16] = biological target: Gal(b1-3)Gal
# In short: as §1
# [17] = biological target: Gal(b1-3)[Fuc(a1-4)]GlcNAc(b1-6)GalNAc
# In short: as §1
# [18] = biological target: Gal(b1-4)GlcNAc(b1-2)Man(a1-3)[Gal(b1-4)GlcNAc(b1-2)Man(a1-6)][Gal(b1-4)GlcNAc(b1-4)]Man(b1-4)GlcNAc(b1-4)[Fuc(a1-6)]GlcNAc
# In short: as §1
# [19] = biological target: Gal(b1-4)GlcNAc(b1-2)[Gal(b1-4)GlcNAc(b1-4)]Man(a1-3)[Gal(b1-4)GlcNAc(b1-2)Man(a1-6)]Man(b1-4)GlcNAc(b1-4)GlcNAc
# In short: as §1
# [20] = biological target: Gal(b1-4)GlcNAc(b1-3)Gal(b1-4)GlcNAc(b1-2)Man(a1-3)[Gal(b1-4)GlcNAc(b1-3)Gal(b1-4)GlcNAc(b1-2)Man(a1-6)]Man(b1-4)GlcNAc(b1-4)[Fuc(a1-6)]GlcNAc
# In short: as §1
# [21] = biological target: Gal(b1-4)GlcNAc6P
# In short: as §1
# [22] = biological target: Gal6S(b1-4)Glc
# In short: as §1
# [23] = biological target: GalNAc(b1-4)GlcNAc6S
# In short: as §1
# [24] = biological target: GlcA(b1-6)Gal
# In short: as §1
# [25] = biological target: GlcNAc(a1-3)Gal(b1-4)GlcNAc
# In short: as §1
# [26] = biological target: GlcNAc(a1-4)Gal(b1-4)GlcNAc(b1-3)Gal(b1-4)[Fuc(a1-3)]GlcNAc(b1-3)Gal(b1-4)[Fuc(a1-3)]GlcNAc
# In short: as §1
# [27] = biological target: GlcNAc(a1-6)Gal(b1-4)GlcNAc
# In short: as §1
# [28] = biological target: GlcNAc(b1-2)Man(a1-3)[GlcNAc(b1-2)Man(a1-6)]Man(b1-4)GlcNAc(b1-4)[Fuc(a1-6)]GlcNAc
# In short: as §1
# [29] = biological target: GlcNAc(b1-3)Gal(b1-4)GlcNAc(b1-3)Gal(b1-4)GlcNAc
# In short: as §1
# [30] = biological target: GlcNAc(b1-3)Gal(b1-4)GlcNAc(b1-3)Gal(b1-4)GlcNAc(b1-2)[GlcNAc(b1-3)Gal(b1-4)GlcNAc(b1-3)Gal(b1-4)GlcNAc(b1-6)]Man(a1-6)[GlcNAc(b1-3)Gal(b1-4)GlcNAc(b1-3)Gal(b1-4)GlcNAc(b1-2)Man(a1-3)]Man(b1-4)GlcNAc(b1-4)[Fuc(a1-6)]GlcNAc
# In short: as §1
# [31] = biological target: GlcNAc(b1-3)Gal(b1-4)GlcNAc(b1-3)Gal(b1-4)GlcNAc(b1-3)Gal(b1-4)GlcNAc(b1-3)Gal(b1-4)GlcNAc(b1-2)Man(a1-3)[GlcNAc(b1-3)Gal(b1-4)GlcNAc(b1-3)Gal(b1-4)GlcNAc(b1-3)Gal(b1-4)GlcNAc(b1-3)Gal(b1-4)GlcNAc(b1-2)Man(a1-6)]Man(b1-4)GlcNAc(b1-4)GlcNAc
# In short: as §1
# [32] = biological target: GlcNAc(b1-4)GlcNAc(b1-4)GlcNAc(b1-4)GlcNAc(b1-4)GlcNAc
# In short: as §1
# [33] = biological target: GlcNAc(b1-4)GlcNAc(b1-4)GlcNAc(b1-4)GlcNAc(b1-4)GlcNAc(b1-4)GlcNAc
# In short: as §1
# [34] = biological target: GlcNAc6S(b1-3)Gal(b1-4)GlcNAc
# In short: as §1
# [35] = biological target: Man(a1-2)Man(a1-2)Man(a1-3)Man
# In short: as §1
# [36] = biological target: Neu5Ac(a2-3)Gal(b1-3)GlcNAc(b1-2)[Neu5Ac(a2-3)Gal(b1-3)GlcNAc(b1-4)]Man(a1-6)[Neu5Ac(a2-3)Gal(b1-3)GlcNAc(b1-2)Man(a1-3)]Man(b1-4)GlcNAc(b1-4)GlcNAc
# In short: as §1
# [37] = biological target: Neu5Ac(a2-3)Gal(b1-3)GlcNAc(b1-3)Gal(b1-3)GlcNAc
# In short: as §1
# [38] = biological target: Neu5Ac(a2-3)Gal(b1-4)GlcNAc(b1-2)Man
# In short: as §1
# [39] = biological target: Neu5Ac(a2-3)[GalNAc(b1-4)]Gal(b1-4)GlcNAc(b1-3)GalNAc
# In short: as §1
# [40] = biological target: Neu5Ac(a2-6)Gal(b1-4)GlcNAc(b1-2)Man(a1-3)[Man(a1-6)]Man(b1-4)GlcNAc(b1-4)GlcNAc
# In short: as §1
# [41] = biological target: Neu5Ac(a2-6)Gal(b1-4)GlcNAc(b1-2)Man(a1-3)[Neu5Ac(a2-3)Gal(b1-4)GlcNAc(b1-2)Man(a1-6)]Man(b1-4)GlcNAc(b1-4)GlcNAc
# In short: as §1
# [42] = biological target: Neu5Ac(a2-6)Gal(b1-4)GlcNAc(b1-2)[Neu5Ac(a2-6)Gal(b1-4)GlcNAc(b1-6)]Man(a1-6)[Neu5Ac(a2-6)Gal(b1-4)GlcNAc(b1-2)Man(a1-3)][GlcNAc(b1-4)]Man(b1-4)GlcNAc(b1-4)GlcNAc
# In short: as §1
# [43] = biological target: Neu5Ac(a2-6)GalNAc(b1-4)GlcNAc
# In short: as §1
# [44] = biological target: Neu5Ac(a2-8)Neu5Ac(a2-3)Gal(b1-3)GalNAc(b1-4)[Neu5Ac(a2-3)]Gal(b1-4)Glc
# In short: as §1
# [45] = biological target: Neu5Ac(a2-8)Neu5Ac(a2-3)Gal(b1-3)GalNAc(b1-4)[Neu5Ac(a2-8)Neu5Ac(a2-3)]Gal(b1-4)Glc
# In short: as §1
# [46] = biological target: Neu5Ac(a2-8)Neu5Ac(a2-3)[Gal(b1-3)GalNAc(b1-4)]Gal(b1-4)Glc
# In short: as §1
# [47] = biological target: Neu5Ac(a2-8)Neu5Ac(a2-8)Neu5Ac(a2-3)Gal(b1-4)Glc
# In short: as §1
# [48] = biological target: Neu5Ac(b2-6)GalNAc
# In short: as §1
# [49] = biological target: Neu5Gc(a2-3)Gal(b1-3)GlcNAc
# In short: as §1
binder,measurement,setting,value
B1,glycan array binding signal (z-score),[1],0.621
same,glycan array binding signal (z-score),[2],2.73
same,glycan array binding signal (z-score),[3],2.72
same,glycan array binding signal (z-score),[4],0.784
same,glycan array binding signal (z-score),[5],2.81
same,glycan array binding signal (z-score),[6],2.22
same,glycan array binding signal (z-score),[7],0.082
same,glycan array binding signal (z-score),[8],0.651
same,glycan array binding signal (z-score),[9],0.693
same,glycan array binding signal (z-score),[10],-0.508
same,glycan array binding signal (z-score),[11],-0.275
same,glycan array binding signal (z-score),[12],0.174
same,glycan array binding signal (z-score),[13],0.642
same,glycan array binding signal (z-score),[14],-0.598
same,glycan array binding signal (z-score),[15],0.021
same,glycan array binding signal (z-score),[16],2.2
same,glycan array binding signal (z-score),[17],-0.03
same,glycan array binding signal (z-score),[18],0.267
same,glycan array binding signal (z-score),[19],2.75
same,glycan array binding signal (z-score),[20],1.18
same,glycan array binding signal (z-score),[21],2.7
same,glycan array binding signal (z-score),[22],-1.09
same,glycan array binding signal (z-score),[23],0.18
same,glycan array binding signal (z-score),[24],1.32
same,glycan array binding signal (z-score),[25],-1.21
same,glycan array binding signal (z-score),[26],0.73
same,glycan array binding signal (z-score),[27],1.09
same,glycan array binding signal (z-score),[28],-0.281
same,glycan array binding signal (z-score),[29],-0.268
same,glycan array binding signal (z-score),[30],2.07
same,glycan array binding signal (z-score),[31],0.151
same,glycan array binding signal (z-score),[32],-1.3
same,glycan array binding signal (z-score),[33],1.17
same,glycan array binding signal (z-score),[34],0.319
same,glycan array binding signal (z-score),[35],-0.544
same,glycan array binding signal (z-score),[36],0.153
same,glycan array binding signal (z-score),[37],-1.59
same,glycan array binding signal (z-score),[38],-1.13
same,glycan array binding signal (z-score),[39],2.15
same,glycan array binding signal (z-score),[40],2.04
same,glycan array binding signal (z-score),[41],-0.553
same,glycan array binding signal (z-score),[42],0.307
same,glycan array binding signal (z-score),[43],-1.18
same,glycan array binding signal (z-score),[44],1.68
same,glycan array binding signal (z-score),[45],-0.913
same,glycan array binding signal (z-score),[46],0.046
same,glycan array binding signal (z-score),[47],3.06
same,glycan array binding signal (z-score),[48],1.37
same,glycan array binding signal (z-score),[49],-0.635
